For 61 molecules, z-score results are on record in PubChem BioAssay AID488969 (Vanderbilt High Throughput Screening Facility, 2010).

In all, about 110,000 compounds were measured (“z-score”: median about -0.1, highest 2% from about 2 on). The list comes from a sample in which the highest values are over-represented; it also holds similar structures and randomly drawn compounds. The source made the active and inactive calls.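 The calls were made as follows: active = z-score in the third read window above 3 or below -3; inactive = the rest.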

For the assay, the target named is Metabotropic glutamate receptor 8 (Rattus norvegicus) (UniProt P70579). The assay is described as follows: rat mGluR8 modulators via GIRK flux, primary screen, cell-based, thallium flux, HTS (AID 488969). The settings on record: HEK293 rat mGluR8, GIRK (G protein-gated inwardly rectifying potassium channel) thallium flux, FluoZin2; at 10 µM; stronger effect = higher value; submaximal glutamate (EC20) added with thallium.
Chain of Metabotropic glutamate receptor 8 (Rattus norvegicus) (P70579 whole entry, looked up): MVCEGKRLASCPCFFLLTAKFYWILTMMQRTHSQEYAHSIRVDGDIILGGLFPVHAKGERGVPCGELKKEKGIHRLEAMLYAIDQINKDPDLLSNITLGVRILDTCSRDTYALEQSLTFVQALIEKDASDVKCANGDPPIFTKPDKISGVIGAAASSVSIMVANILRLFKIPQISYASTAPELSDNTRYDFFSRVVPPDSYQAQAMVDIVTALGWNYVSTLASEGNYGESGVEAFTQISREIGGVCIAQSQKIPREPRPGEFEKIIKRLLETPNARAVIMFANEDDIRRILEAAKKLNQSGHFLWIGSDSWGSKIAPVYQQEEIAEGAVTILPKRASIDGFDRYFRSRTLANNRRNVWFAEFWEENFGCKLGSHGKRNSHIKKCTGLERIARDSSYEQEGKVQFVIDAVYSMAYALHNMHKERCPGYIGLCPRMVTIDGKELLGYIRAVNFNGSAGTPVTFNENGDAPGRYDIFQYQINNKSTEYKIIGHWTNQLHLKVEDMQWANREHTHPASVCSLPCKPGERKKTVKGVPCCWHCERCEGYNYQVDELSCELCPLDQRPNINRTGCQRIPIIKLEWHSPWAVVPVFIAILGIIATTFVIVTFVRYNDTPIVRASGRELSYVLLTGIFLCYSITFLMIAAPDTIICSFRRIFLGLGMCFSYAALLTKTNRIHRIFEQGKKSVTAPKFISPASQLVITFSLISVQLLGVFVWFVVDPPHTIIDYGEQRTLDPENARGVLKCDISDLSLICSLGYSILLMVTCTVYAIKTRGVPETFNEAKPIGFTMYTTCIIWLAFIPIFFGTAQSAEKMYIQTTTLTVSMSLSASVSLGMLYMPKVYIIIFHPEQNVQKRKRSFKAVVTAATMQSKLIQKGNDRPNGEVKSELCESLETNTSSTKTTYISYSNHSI
In turn, `COc1cccc2sc(NC(=O)c3ccc(Br)s3)nc12` returned a z-score of 0.601.

`COCCCNC(=O)/C(=C\c1cccn1C)NC(=O)c1cccs1` registered a z-score of 0.0671. The value for `O=C(/N=C1/c2ccccc2CN1c1ccccc1)Nc1ccccc1` was -0.236; that for `CC(NS(=O)(=O)c1ccc(CCC(=O)N2CCN(C)CC2)cc1)c1ccccc1` (stereo unspecified) was -0.349; that for `CCc1ccc(N=c2c([N+](=O)[O-])nn(-c3ccccc3)n2O)cc1` was -0.133. The value for `CC(C)(C)SCCNC(=O)c1ccc(NS(C)(=O)=O)cc1` was -0.0865.

In the case of `CCCCN=Cc1sc2ccc(OCC)cc2c1O`, the z-score turned out to be -0.188. For `S=C(NCC1CCCO1)Nc1ccc(Cl)cc1Cl` (stereo unspecified), the z-score amounted to 0.145. Take `Fc1cccc(C2NN=C(c3ccccc3)S2)c1` (stereo unspecified): the z-score is 6.37 (active). Turning to `CCOc1ccc(S(=O)(=O)Nc2ccccc2C(=O)N/N=C/c2c(OC)ccc3ccccc23)cc1`, the z-score is -0.58. Consider `O=C(Nc1ccc2c(c1)OCO2)C1CC(c2ccc(Cl)cc2)=NO1` (stereo unspecified), for which the z-score was -0.0412. As to `O=C(CN1CCOCC1)Nc1ccc(Oc2ccc(NC(=O)CN3CCOCC3)cc2)cc1`, the z-score is -0.278. As to `Cc1[nH]n(-c2ccccc2)c(=O)c1-c1cccc(Cl)c1`, the z-score was 0.257. Take `COc1ccc(CNC(=O)CSCc2ccccc2Cl)cc1`: the z-score was 4.96 (active). With `COc1ccc(C(=O)COc2ccc(NC(C)=O)cc2)cc1` the figure was -0.0378; with `COc1ccc2c(C(=O)CN3CC(C)OC(C)C3)c[nH]c2c1` (stereo unspecified), -0.0527. `Cc1ccc(NC(=O)CSCCc2ccccn2)nc1`: the z-score is 0.022. Take `CCc1nc2c(sc3nc4c(cc32)COC(C)(C)C4)c(=O)n1Cc1ccccc1`: the z-score is -0.115. In the case of `COc1ccc(OCC(=O)NC(=S)N2CCCc3ccccc32)cc1`, the z-score stood at 1.72.

With `CCCCNC(=O)C1CCCNC1=O` (stereo unspecified), the z-score was 0.0768.

As to `O=C(/C=C/c1cccs1)Nc1ccc(Br)cn1`, the z-score is -0.222. The value for `O=C1OCCC1Sc1nc2cc(Cl)ccc2n1Cc1ccccc1` (stereo unspecified) was 6.69 (active).

Turning to `CCOC(=O)c1c(-c2ccccc2)csc1NC(=O)C1CCCO1` (stereo unspecified), the z-score stood at -0.568. With `CC(OC(=O)C1=COCCO1)C(=O)Nc1ccc(Oc2ccccc2)cc1` (stereo unspecified) the figure was 0.0205. Turning to `COc1ccc(CSc2nc3ccccc3[nH]2)cc1`, the z-score is 0.53. As to `C=CCNC(=S)Nc1ccc(Br)cc1F`, the z-score is -0.377. Molecule `Cc1cccc2cc(CN(Cc3ccc(F)cc3)C(=O)C(F)(F)F)c3nnnn3c12` returned a z-score of -0.681. Take `O=C(NC(C(=O)N/N=C/c1c2ccccc2cc2ccccc12)c1n[nH]c(=O)c2ccccc12)c1ccccc1` (stereo unspecified): the z-score was found to be -0.183.

Turning to `CCn1nc([N+](=O)[O-])c(C(C#N)c2nc3ccccc3n2C)c(Cl)c1=O` (stereo unspecified), the z-score worked out at -0.682. With `CCOC(=O)Cn1c(=N)n(CCOc2ccc(OC)cc2)c2ccccc21` the figure was 2.74; with `N#C/C(=C\c1ccc(N2CCCC2)c([N+](=O)[O-])c1)c1nc2ccccc2[nH]1`, 0.221; with `Cn1c(=O)c(C(=O)Nc2cccnc2)c(O)c2ccccc21`, 1.29. With `O=C1NC(=S)S/C1=C/c1ccc(N2CCOCC2)o1` the figure was 0.253; with `O=C(NN=C(Cc1ccccc1)Cc1ccccc1)c1ccc(F)cc1`, 4.71 (active); with `Cc1noc(C)c1C(=O)OC(C(=O)NC1CCCC1)c1ccc(F)cc1` (stereo unspecified), 0.659. In the case of `COc1ccc(C(=O)NC(=S)Nc2ccc3c(c2)Cc2ccccc2-3)cc1`, the z-score was 0.991. With `CN(CP(=O)(O)CN(C)S(C)(=O)=O)S(C)(=O)=O` the figure was 0.00353. `CC(C)/C=N/NC(=O)c1ccc(Cl)cc1` returned a z-score of -0.254. The molecule `O=C(/C=C/c1ccc(Cl)cc1)NC(=S)NN1CCCCC1c1cccnc1` (stereo unspecified) returned a z-score of 2.97. `CN(C)/C=C1\C(=O)Nc2ccccc21`: the z-score turned out to be -0.00898. `CC(Cc1ccccc1)NC(=O)c1ccc([N+](=O)[O-])cc1` (stereo unspecified): the z-score is -0.0984.

`Cn1c(C(=O)NCCCN2CCCC2=O)cc2c(=O)n(C)c3ccccc3c21` had a z-score of -0.963. For the molecule `O=C(CSc1nc(-c2ccc(F)cc2)cs1)N1CCOCC1`, the z-score is 3.29 (active). For the molecule `O=C(CCCC(=O)NC1CCCC1)NC1CCCC1`, the z-score is -0.0851. For `CCOc1cc2[nH]c(=S)n(CCCN(CC)CC)c(=O)c2cc1OCC`, the z-score was -0.475. With `C/C(=N\Nc1ccc([N+](=O)[O-])cc1[N+](=O)[O-])c1ccc(-n2nncc2C(C)(C)C)cc1` the figure was -2.37; with `Cc1cc(C)n2nc(SCC(=O)N3CCc4ccccc43)nc2n1`, 0.255. In the case of `CC(C)(C)c1ccc(-c2nc(-c3ccncc3)no2)cc1`, the z-score worked out at -0.17. For `CC(C)Oc1cccc(C(=O)NC(=S)Nc2ccccc2)c1`, the z-score is 3.26 (active).

With `CCCNC(=O)Cn1cnc2sc(C(=O)N3CCCC(C(=O)OCC)C3)c(C)c2c1=O` (stereo unspecified), the z-score is -1.05. In turn, `O=C(CCc1ccc(S(=O)(=O)N2CCOCC2)cc1)N1CCCC1` registered a z-score of 2.62. With `N=c1sccn1CC(=O)Nc1cc(Cl)ccc1Oc1ccccc1`, the z-score amounted to 1.02. Take `C=CCn1c(COc2ccc(Cl)cc2)nnc1SCC(=O)N1CC(=O)Nc2ccccc21`: the z-score was found to be -0.735. In turn, `CCOc1cc2c(cc1C(C)(C)C)NC(=O)CS2` gave a z-score of -0.538. In turn, `Oc1ccc2ccccc2c1N=Nc1ccccn1` had a z-score of 2.19. Consider `CNC(=S)N1CCN(c2ccc(OC)cc2)CC1`, for which the z-score was 8.68 (active). `Cc1ccc(C(=O)C2C(c3cccs3)NC(=O)NC2(O)C(F)(F)F)cc1` (stereo unspecified) came in with a z-score of 2.58. `Cc1ccc(NC(=O)CN2C(=O)S/C(=C\C(=O)Nc3ccc(Cl)cc3)C2=O)cc1`: the z-score was -0.0557. The value for `COc1ccc(C(CCNC(C)c2ccccc2)c2ccc(F)cc2)cc1` (stereo unspecified) was 1.71; that for `CC1CN(C(=O)C2CC2)C(C)CN1C(=O)C1CC1` (stereo unspecified) was 0.00492; that for `Cc1cccc(OCC(=O)NC(=S)N2CCCc3ccccc32)c1` was 7.99 (active).
